Rows were chosen to be rich in hits. Some 2.4% of all compounds tested hit in one or more screens of this group.
WRN inhibitor – WRN helicase (human) inhibition. WRN helicase unwinding, fluorescent forked duplex, kinetic. Q14191. 360,000 compounds, 0.46% hits. AID 651768. Potency, µM (highest dose often 114 µM), actives largely listed as inhibitors; note: nearly all actives have a fitted effect of over 55% in size
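WRN at 20 nM final preincubated with compound 15 min at room temperature; reaction started with 100 nM fluorophore/quencher forked duplex oligonucleotide and 2 mM ATP final. Unwinding followed kinetically by red fluorescence (ex 525, em 598 nm).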
Pol kappa inh-1 – blocks human DNA polymerase kappa activity; purified Pol kappa, fluorescent DNA synthesis assay, 10 min; Potency, µM (highest dose often 107 µM), most hits filed as inhibitors; 400,000 compounds, 0.53% hits
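Readout: fluorescence, taken kinetically at 0 and 10 min. Conditions: 10 nM Pol kappa, 15 min RT compound preincubation, 50 nM substrate final. Controls: enzyme-free buffer wells.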
POLI inh – DNA polymerase iota (human) inhibition; AID 588590; 390,000 compounds, 1% hits; Potency, µM (top dose mostly 115 µM), actives largely listed as inhibitors; Pol iota fluorescent replication assay, 10 min
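Fluorescent replication assay read twice, at 0 min and 10 min after adding 50 nM (final) substrate. Enzyme (10 nM) and compounds were first incubated 15 min at room temperature; enzyme-free buffer wells were negative controls.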
POLB inh – DNA polymerase beta (human) inhibition; P06746; 340,000 compounds, 1.3% hits; Potency, µM (series often up to 114 µM), hits mostly inhibitors; AID 485314; Pol beta primer extension/strand displacement, fluorescence kinetic
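Human Pol beta at 10 nM; strand-displacement substrate 50 nM final. Compound exposure 15 min at room temperature before start, reaction 10 min at room temperature.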
Pol eta inh-1 – blocks human DNA polymerase eta activity | Q9Y253 | recombinant Pol eta, fluorescent DNA replication assay | Potency, µM (top dose mostly 114 µM), hits mostly inhibitors | 390,000 compounds, 1.2% hits | AID 588591
Target sequence (Q9Y253 whole entry, looked up): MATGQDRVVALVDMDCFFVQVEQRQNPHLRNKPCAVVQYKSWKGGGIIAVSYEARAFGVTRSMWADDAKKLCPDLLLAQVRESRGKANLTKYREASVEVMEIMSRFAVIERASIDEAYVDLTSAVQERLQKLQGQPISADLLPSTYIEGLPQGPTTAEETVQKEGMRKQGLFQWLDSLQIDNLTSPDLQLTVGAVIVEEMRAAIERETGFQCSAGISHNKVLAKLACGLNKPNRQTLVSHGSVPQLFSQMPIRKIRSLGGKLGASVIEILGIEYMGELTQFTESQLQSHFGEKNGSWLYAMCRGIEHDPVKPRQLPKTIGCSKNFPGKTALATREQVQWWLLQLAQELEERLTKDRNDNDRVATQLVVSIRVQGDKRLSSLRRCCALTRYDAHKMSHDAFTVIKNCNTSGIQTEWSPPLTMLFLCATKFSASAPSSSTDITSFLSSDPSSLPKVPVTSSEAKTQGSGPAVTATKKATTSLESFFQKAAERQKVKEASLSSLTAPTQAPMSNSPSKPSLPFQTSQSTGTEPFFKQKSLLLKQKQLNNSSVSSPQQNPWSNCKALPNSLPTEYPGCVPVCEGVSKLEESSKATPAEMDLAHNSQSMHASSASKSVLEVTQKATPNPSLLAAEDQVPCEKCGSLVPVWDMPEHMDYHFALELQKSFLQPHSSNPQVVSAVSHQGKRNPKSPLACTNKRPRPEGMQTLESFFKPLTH
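Pol eta at 10 nM preincubated with compounds 15 min at room temperature; reaction started with fluorescent substrate (50 nM final) and read kinetically at 0 and 10 min.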
FEN1 inh-1 – human FEN1 inhibition; Potency, µM (doses to about 114 µM), most hits filed as inhibitors; Recombinant FEN1 flap cleavage, fluorescence, 15 min; P39748; 390,000 compounds, 0.35% hits; note: nearly all actives have a fitted effect of over 65% in size
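Read-out was taken twice, immediately and after 15 min, following addition of 50 nM substrate to 10 nM FEN1 that had sat with test compound for 15 min at room temperature. Curves came from a four-parameter Hill model.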
TbPGK inh – TbPGK inhibition, hit validation. shares compounds with Pol kappa inh-1. TbPGK coupled GAPDH assay, Kinase-Glo luminescence. Potency, µM (highest dose often 57.5 µM), hits mostly inhibitors. 500 compounds, 79% hits; note: nearly all actives have a fitted effect of over 65% in size
Pol iota confirm – Confirm cherry-picked inhibitors of human polymerase iota | shares compounds with Pol kappa inh-1 | Pol iota primer extension, TAMRA/BHQ fluorescence | Potency, µM, hits mostly inhibitors | 1,500 compounds, 77% hits | AID 720496
Pol kappa inh-2 – confirmation of human DNA polymerase kappa inhibitors; purified Pol-kappa, fluorescent strand-displacement substrate; Potency, µM, usual class: inhibitors; 920 compounds, 76% hits; shares compounds with Pol eta inh-1
Pol eta inh-2 – confirmation of human DNA polymerase eta inhibitors. shares compounds with Pol eta inh-1. Pol eta primer extension, TAMRA/BHQ fluorescence, 10 min. Potency, µM, hits mostly inhibitors. 2,600 compounds, 64% hits. AID 720502
FEN1 inh-2 – confirmation of human FEN1 inhibitors; shares compounds with FEN1 inh-1; FEN1 flap cleavage, TAMRA/BHQ2 fluorogenic DNA substrate; Potency, µM, actives largely listed as inhibitors; 880 compounds, 79% hits; note: nearly all actives have a fitted effect of over 60% in size
Hits are given with their value; [ ] = dose if it differs, or a comment. Calls come from the whole dose curve; as a rule, active = well fitted curve in the direction sought with a large enough effect; inconclusive = small, poorly fitted or top-dose-only effect, or another doubt; inactive = no such curve, though single readings can be large; an effect the other way counts as inactive or inconclusive.

Screening COc1ccc(O)c(/C=N/NC(=O)c2c(C)nnn2-c2nonc2N)c1 returned WRN inhibitor inconclusive, Pol kappa inh-1 inconclusive, POLI inh inconclusive, POLB inh 4.5µM, Pol eta inh-1 inconclusive, FEN1 inh-1 inconclusive, Pol iota confirm 75 and Pol kappa inh-2 inconclusive.
Screening CC1=NN(c2ccc(C(=O)O)cc2)C(=O)/C1=C/c1ccc(-c2ccccc2F)o1 returned POLB inh inactive.
For CN(C)CCNC(=O)c1cccc2nc3cccc(F)c3nc12 the results were WRN inhibitor inactive[11.6 µM], Pol kappa inh-1 inconclusive, POLI inh 89µM, Pol eta inh-1 inconclusive, FEN1 inh-1 14µM, Pol iota confirm 42, Pol kappa inh-2 17 and FEN1 inh-2 19.
For Oc1cc2c(cc1O)C1c3ccc(O)c(O)c3OCC1(O)C2 (stereo unspecified) the results were WRN inhibitor 28µM, Pol kappa inh-1 0.18µM, POLI inh 7.9µM, POLB inh 13µM, Pol eta inh-1 7.1µM, FEN1 inh-1 35µM, TbPGK inh 5.8µM, Pol iota confirm 24, Pol eta inh-2 27 and FEN1 inh-2 inconclusive.
Screening Oc1ccc(NCc2cccc(OCc3ccccc3)c2)cc1 returned WRN inhibitor inactive, Pol kappa inh-1 inactive, POLI inh inconclusive, POLB inh inactive, Pol eta inh-1 inactive and FEN1 inh-1 inconclusive.
Screening CCOC(=O)c1cc(C#N)c(SC(C(=O)N2CCCCC2)c2ccccc2)nc1C (stereo unspecified) returned Pol kappa inh-1 inactive, POLI inh inconclusive and FEN1 inh-1 inconclusive.
For COC(=O)c1ccc2cc(OC)c(OC)cc2c1 the results were WRN inhibitor inactive and Pol eta inh-1 inactive.
Cc1ccc(SC2=C(Sc3ccc(C)cc3)C(=O)c3ccccc3C2=O)cc1 was read as WRN inhibitor 79.4µM, Pol kappa inh-1 inactive, POLI inh 6.31µM, POLB inh inactive, Pol eta inh-1 17.8µM, FEN1 inh-1 inactive, Pol iota confirm inconclusive and Pol eta inh-2 84.9.
COc1ccc(-c2ccc(F)cc2)cc1C1C2C=CCC(C)C2C(=O)N1Cc1ccccc1 (stereo unspecified) was read as Pol kappa inh-1 inactive, POLI inh inactive and FEN1 inh-1 inactive.
Screening C=CCN1C(=O)/C(=C\C=C2\N(C)c3ccccc3C2(C)C)SC1=S returned WRN inhibitor inconclusive, Pol kappa inh-1 inactive, POLI inh inconclusive, POLB inh inconclusive, Pol eta inh-1 inconclusive and FEN1 inh-1 inconclusive.
`O=C(O)c1ccccc1NS(=O)(=O)c1ccc(N/N=C/c2ccc(O)c(O)c2)c([N+](=O)[O-])c1` gave WRN inhibitor 11µM, Pol kappa inh-1 32µM, POLI inh 7.9µM, Pol eta inh-1 2.5µM, FEN1 inh-1 28µM, TbPGK inh 10µM, Pol iota confirm 27, Pol kappa inh-2 17, Pol eta inh-2 30 and FEN1 inh-2 48.
COc1cc(/C=C(\C#N)C(=O)Nc2cccc(C(=O)O)c2)ccc1OCc1ccc(Cl)cc1 was read as WRN inhibitor inactive[11.6 µM], Pol kappa inh-1 inconclusive, POLI inh inconclusive, POLB inh 10µM, Pol eta inh-1 56.2µM, FEN1 inh-1 inconclusive, Pol iota confirm inconclusive and FEN1 inh-2 75.7.
Oc1ccccc1C1C=C(c2ccc3c(c2)OCO3)NC(c2ccc(Br)cc2)N1 (stereo unspecified) was read as Pol kappa inh-1 inactive, POLI inh inconclusive and FEN1 inh-1 inactive.
Cc1cc[n+](CCC2CCCCC2)cc1 was read as Pol kappa inh-1 inactive, POLI inh inactive and FEN1 inh-1 inactive.
Screening COc1cccc(N=c2oc3ccc(OC)cc3cc2-c2nc3ccccc3[nH]2)c1 returned WRN inhibitor inconclusive, Pol kappa inh-1 inactive, POLI inh inconclusive, POLB inh inconclusive, Pol eta inh-1 44.7µM, FEN1 inh-1 inconclusive, Pol iota confirm 33.6 and Pol eta inh-2 75.7.
Screening CCOc1ccc(N2C(=O)c3cccnc3C2Nc2ccc(Cl)cc2)cc1 (stereo unspecified) returned WRN inhibitor inactive, Pol kappa inh-1 inactive, POLI inh inconclusive, POLB inh inactive, Pol eta inh-1 inactive and FEN1 inh-1 inactive.
Cc1cc(/C=N/Nc2ccc([N+](=O)[O-])cn2)c(C)n1-c1ccc(C(=O)O)cc1 was read as WRN inhibitor 50µM, Pol kappa inh-1 79µM, POLI inh 18µM, POLB inh inconclusive, Pol eta inh-1 18µM, FEN1 inh-1 inconclusive, Pol iota confirm inconclusive and Pol eta inh-2 67.
For Cc1c(CC(=O)O)c(=O)oc2c(C)c3occ(-c4ccc(Br)cc4)c3cc12 the results were WRN inhibitor inactive[11.6 µM], Pol kappa inh-1 inactive, POLI inh inactive, POLB inh 22µM, Pol eta inh-1 inconclusive, FEN1 inh-1 inconclusive, Pol iota confirm 42 and Pol eta inh-2 76.
Screening Cc1ccccc1NC(=O)c1nc2nccc(C)n2n1 returned POLB inh inactive.
Cc1ccc(NC(=O)CN2C(=O)N/C(=C\c3cccn3-c3cccc(C(=O)O)c3)C2=O)cc1 was read as WRN inhibitor 28µM, Pol kappa inh-1 45µM, POLI inh 14µM, POLB inh 4µM, Pol eta inh-1 3.5µM, FEN1 inh-1 79µM, TbPGK inh 15µM, Pol iota confirm 19, Pol kappa inh-2 42, Pol eta inh-2 27 and FEN1 inh-2 76.
`CCOC(=O)C1=C(C)N=c2s/c(=C/c3cccc([N+](=O)[O-])c3O)c(=O)n2C1c1ccc(OC)cc1OC` (stereo unspecified) gave WRN inhibitor inactive[11.6 µM], Pol kappa inh-1 inactive, POLI inh inconclusive, POLB inh inactive, Pol eta inh-1 50.1µM, FEN1 inh-1 inactive, Pol iota confirm 75.2 and Pol eta inh-2 75.7.

Bioassay records from PubChem.
